# Source: PubChem BioAssay (EPA / NIEHS)
# The source made the active and inactive calls. How the source made its calls: active means hit-call score of the fitted dose curve at least 0.9, where 1 is the maximum; inactive means score below 0.9.
# Columns and labels:
# [1] = ATG_CRE_CIS: Attagene CIS-FACTORIAL HepG2 Assay for human cAMP Responsive Element (CRE) binding protein 3 (AID 2282926); conditions: HepG2 CRE cis-reporter, Attagene multiplexed mRNA; actives raise or lower the signal
# In short: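 Readout: fluorescently labelled reporter transcripts resolved by capillary electrophoresis after RT-PCR, taken 24 h post-dosing in transfected HepG2. Endogenous transcription factor activity drives each cis-element reporter; gain or loss of signal fitted relative to DMSO control.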
# [2] = target: CCAAT/enhancer-binding protein beta (Homo sapiens) (UniProt P17676); assay: ATG_C_EBP_CIS: Attagene CIS-FACTORIAL HepG2 Assay for human CCAAT/Enhancer Binding Protein (C/EBP) beta (AID 2282927); conditions: HepG2 Attagene cis-factorial transcription factor reporter; actives raise or lower the signal
# In short: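 Endogenous C/EBPb-driven reporter transcripts measured in transfected human HepG2 cells at 24 h via RT-PCR and capillary electrophoresis of labelled fragments. Activity fitted in both directions relative to DMSO baseline.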
# [3] = ATG_CMV_CIS: Attagene CIS-FACTORIAL HepG2 Assay for human CMV (Internal Marker) (AID 2282928); conditions: HepG2 CMV promoter reporter, transcription factor profiling; actives raise or lower the signal;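 further: endpoint acts as a background internal control marker rather than a target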
# In short: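 Reporter transcripts from transfected HepG2 cells are isolated after 24 h of chemical dosing, reverse-transcribed and amplified. Fragments labeled with 6-FAM are cut with HpaI and quantified by capillary electrophoresis; DMSO defines baseline.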
# [4] = ATG_DR4_LXR_CIS: Attagene CIS-FACTORIAL HepG2 Assay for human Liver X Receptor (LXR), DR4 submotif (AID 2282929); conditions: HepG2 Attagene DR4 cis-reporter, mRNA transcription; actives raise or lower the signal
# In short: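 Measures endogenous transcription factor activity via a DR4-driven reporter transcript in human HepG2 cells. Compounds incubated 24 h; mRNA quantified by RT-PCR and capillary electrophoresis, analysed as gain or loss of signal versus DMSO.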
# [5] = ATG_AP_1_CIS: Attagene CIS-FACTORIAL HepG2 Assay for human Activator Protein 1 (AP-1) (AID 2282931); conditions: HepG2 Attagene cis-factorial AP-1 reporter mRNA; actives raise or lower the signal
# In short: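 Bidirectional concentration-response fitting against DMSO controls. Underlying signal: reporter mRNA from cis-promoter constructs in transiently transfected HepG2, measured after 24 h by RT-PCR and capillary electrophoresis.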
# [6] = ATG_AP_2_CIS: Attagene CIS-FACTORIAL HepG2 Assay for human Activator Protein 2 (AP-2) (AID 2282932); conditions: HepG2 AP-2 cis-reporter, Attagene transcription factor profiling; actives raise or lower the signal
# In short: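 Transiently transfected HepG2 cells are exposed to chemical for 24 h. Reporter transcripts are then measured as fluorescence following RT-PCR and capillary separation, and gain- or loss-of-signal is fitted relative to DMSO.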
# [7] = ATG_BRE_CIS: Attagene CIS-FACTORIAL HepG2 Assay for human Bone Morphogenetic Protein (BMP) Response Element (BRE) (AID 2282933); conditions: HepG2 BMP response element reporter, Attagene transcription factor profiling; actives raise or lower the signal
# In short: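 Gain- or loss-of-signal was derived by bidirectional fitting against DMSO controls. The signal came from reporter mRNA, measured by RT-PCR and capillary electrophoresis, in HepG2 cells transiently carrying multiple reporter units and dosed for 24 h.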
# [8] = target: Retinoic acid receptor alpha (Homo sapiens) (UniProt P10276); assay: ATG_DR5_RAR_CIS: Attagene CIS-FACTORIAL HepG2 Assay for human Retinoic Acid Receptor Alpha (RARE), DR5 submotif (AID 2282934); conditions: HepG2 Attagene cis-factorial RARE DR5 reporter, mRNA; actives raise or lower the signal;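 on AC50: reporter responds to endogenous RAR alpha beta and gamma in HepG2 not RARA alone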
# In short: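 Reporter transcripts from a DR5-regulated unit, measured via RT-PCR plus capillary electrophoresis, reflect endogenous RAR activity in transiently transfected human HepG2 liver cells. Exposure lasted 24 h; gain or loss of signal scored against DMSO.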
# [9] = target: Aryl hydrocarbon receptor (Homo sapiens) (UniProt P35869); assay: ATG_Ahr_CIS: Attagene CIS-FACTORIAL HepG2 Assay for human Aryl Hydrocarbon Receptor (Ahr) (AID 2282930); conditions: HepG2 AhR cis-factorial reporter transcription; actives raise or lower the signal
# In short: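 Reporter mRNA levels, quantified by RT-PCR and fluorescent capillary electrophoresis, reflect endogenous AhR transcriptional activity in HepG2 cells carrying transfected cis-promoter reporter constructs. Readout at 24 h post-dose; gain or loss fitted against DMSO baseline.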
# Retinoic acid receptor alpha (Homo sapiens), sequence (P10276 whole entry, looked up): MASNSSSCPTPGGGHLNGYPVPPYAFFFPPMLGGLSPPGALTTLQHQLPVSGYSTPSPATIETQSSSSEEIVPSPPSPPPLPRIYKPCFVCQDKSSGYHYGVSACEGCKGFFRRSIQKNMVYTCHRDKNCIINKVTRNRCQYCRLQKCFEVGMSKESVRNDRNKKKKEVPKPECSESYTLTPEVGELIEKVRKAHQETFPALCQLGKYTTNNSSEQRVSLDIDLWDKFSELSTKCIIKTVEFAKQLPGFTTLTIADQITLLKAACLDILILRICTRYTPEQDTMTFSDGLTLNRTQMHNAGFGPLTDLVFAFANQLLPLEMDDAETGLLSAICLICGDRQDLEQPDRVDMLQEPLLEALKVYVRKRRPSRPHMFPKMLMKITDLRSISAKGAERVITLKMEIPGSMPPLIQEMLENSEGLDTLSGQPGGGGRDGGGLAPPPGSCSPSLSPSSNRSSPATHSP
# CCAAT/enhancer-binding protein beta (Homo sapiens), sequence (P17676 whole entry, looked up, the tested form may be a part): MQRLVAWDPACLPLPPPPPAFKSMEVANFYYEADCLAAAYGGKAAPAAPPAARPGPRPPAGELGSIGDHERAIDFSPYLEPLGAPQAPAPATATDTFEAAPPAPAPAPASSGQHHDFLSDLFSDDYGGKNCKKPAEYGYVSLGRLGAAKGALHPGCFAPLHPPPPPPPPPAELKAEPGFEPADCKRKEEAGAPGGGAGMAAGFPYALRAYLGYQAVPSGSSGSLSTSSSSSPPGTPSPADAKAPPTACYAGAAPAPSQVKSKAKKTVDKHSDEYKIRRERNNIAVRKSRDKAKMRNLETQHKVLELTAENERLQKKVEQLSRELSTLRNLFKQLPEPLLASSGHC
# Aryl hydrocarbon receptor (Homo sapiens), sequence (P35869 whole entry, looked up): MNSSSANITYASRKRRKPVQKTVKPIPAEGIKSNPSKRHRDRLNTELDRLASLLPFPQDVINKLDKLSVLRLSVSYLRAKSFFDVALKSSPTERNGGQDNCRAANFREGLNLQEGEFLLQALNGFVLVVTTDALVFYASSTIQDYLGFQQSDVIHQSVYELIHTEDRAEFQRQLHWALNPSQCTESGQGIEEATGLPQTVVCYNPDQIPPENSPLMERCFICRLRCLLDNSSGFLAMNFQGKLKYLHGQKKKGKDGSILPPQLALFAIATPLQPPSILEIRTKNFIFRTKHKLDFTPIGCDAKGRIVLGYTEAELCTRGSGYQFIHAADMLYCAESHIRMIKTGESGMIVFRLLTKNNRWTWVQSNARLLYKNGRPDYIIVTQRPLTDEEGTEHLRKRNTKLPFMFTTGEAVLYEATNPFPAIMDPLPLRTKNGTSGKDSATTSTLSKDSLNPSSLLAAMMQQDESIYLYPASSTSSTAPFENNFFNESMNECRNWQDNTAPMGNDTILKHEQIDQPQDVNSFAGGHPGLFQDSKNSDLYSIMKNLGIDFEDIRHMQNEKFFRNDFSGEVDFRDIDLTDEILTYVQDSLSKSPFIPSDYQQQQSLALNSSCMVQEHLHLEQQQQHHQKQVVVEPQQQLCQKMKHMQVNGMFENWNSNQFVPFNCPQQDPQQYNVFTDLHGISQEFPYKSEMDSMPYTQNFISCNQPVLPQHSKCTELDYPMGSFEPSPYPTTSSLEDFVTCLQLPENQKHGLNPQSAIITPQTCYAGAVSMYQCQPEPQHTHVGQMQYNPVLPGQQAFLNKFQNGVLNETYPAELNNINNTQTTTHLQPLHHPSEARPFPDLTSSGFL
smiles,measurement,setting,value
CC(=O)C1C(=O)C=C(C)OC1=O (stereo unspecified),outcome,[1],inactive
same,outcome,[2],inactive
same,outcome,[3],inactive
same,outcome,[4],inactive
same,outcome,[5],inactive
same,outcome,[6],inactive
same,outcome,[7],inactive
same,outcome,[8],inactive
Nc1ccn([C@H]2CC[C@@H](CO)O2)c(=O)n1,outcome,[1],inactive
same,outcome,[2],inactive
same,outcome,[3],inactive
same,outcome,[4],inactive
same,outcome,[5],inactive
same,outcome,[6],inactive
same,outcome,[7],inactive
CNC(=C[N+](=O)[O-])NCCSCc1ccc(CN(C)C)o1,outcome,[1],inactive
same,outcome,[2],inactive
same,outcome,[3],inactive
same,outcome,[4],inactive
same,outcome,[9],inactive
same,outcome,[6],inactive
same,outcome,[7],inactive
same,outcome,[8],inactive
CCCCCCCCOC(=O)c1ccc(O)cc1,outcome,[1],inactive
same,outcome,[2],inactive
same,outcome,[3],inactive
same,outcome,[4],inactive
same,outcome,[5],inactive
same,outcome,[6],inactive
same,outcome,[7],inactive
same,outcome,[8],inactive
COc1ccc(C(C)=O)cc1,outcome,[1],inactive
same,outcome,[2],inactive
same,outcome,[3],inactive
same,outcome,[4],inactive
same,outcome,[9],inactive
same,outcome,[6],inactive
same,outcome,[7],inactive
same,outcome,[8],inactive
CC/C=C\CCOC(=O)C(C)C,outcome,[1],inactive
same,outcome,[2],inactive
same,outcome,[3],inactive
same,outcome,[4],inactive
same,outcome,[5],inactive
same,outcome,[6],inactive
same,outcome,[7],inactive
same,outcome,[8],inactive
CC(=O)Nc1cc(S(=O)(=O)O)cc2cc(S(=O)(=O)O)c(N=Nc3ccccc3)c(O)c12,outcome,[1],inactive
same,outcome,[2],inactive
same,outcome,[3],inactive
same,outcome,[4],inactive
same,outcome,[5],inactive
same,outcome,[6],inactive
same,outcome,[8],inactive
CCCCCCCC(=O)N(C)C,outcome,[1],inactive
same,outcome,[2],inactive
same,outcome,[3],inactive
same,outcome,[4],inactive
same,outcome,[5],inactive
same,outcome,[6],inactive
same,outcome,[7],inactive
same,outcome,[8],inactive
CC(=O)CC(C)(C)C1CCCCC1,outcome,[1],inactive
same,outcome,[2],inactive
same,outcome,[3],inactive
same,outcome,[4],inactive
same,outcome,[9],inactive
same,outcome,[6],inactive
same,outcome,[7],inactive
same,outcome,[8],inactive
CCn1cc(C(=O)O)c(=O)c2ccc(C)nc21,outcome,[1],inactive
same,outcome,[2],inactive
same,outcome,[3],inactive
same,outcome,[4],inactive
same,outcome,[5],inactive
same,outcome,[6],inactive
same,outcome,[7],inactive
same,outcome,[8],inactive
C=CC(C)CCCC(C)(C)O (stereo unspecified),outcome,[1],inactive
same,outcome,[2],inactive
same,outcome,[3],inactive
same,outcome,[4],inactive
same,outcome,[9],inactive
same,outcome,[6],inactive
same,outcome,[7],inactive
same,outcome,[8],inactive
CC(=O)OCC=C(C)CCC=C(C)CCC=C(C)C,outcome,[1],inactive
same,outcome,[2],inactive
same,AC50,[3],63.2 µM (active)
same,AC50,[4],33.4 µM (active)
same,AC50,[5],48.1 µM (active)
same,AC50,[6],145 µM (active)
same,outcome,[7],inactive
same,outcome,[8],inactive
CC(O)CNCC(C)O (stereo unspecified),outcome,[1],inactive
same,outcome,[2],inactive
same,outcome,[3],inactive
same,outcome,[9],inactive
same,outcome,[5],inactive
same,outcome,[6],inactive
CC(C)COC(=O)c1ccccc1O,outcome,[1],inactive
same,outcome,[2],inactive
same,outcome,[3],inactive
same,outcome,[4],inactive
same,outcome,[5],inactive
same,outcome,[6],inactive
same,outcome,[7],inactive
CC(O)CN (stereo unspecified),outcome,[1],inactive
same,outcome,[2],inactive
same,outcome,[3],inactive
same,outcome,[4],inactive
same,outcome,[6],inactive
same,outcome,[7],inactive
same,outcome,[8],inactive
CC1=CC[C@@H]2C[C@H]1C2(C)C,outcome,[1],inactive
same,outcome,[2],inactive
same,outcome,[3],inactive
same,outcome,[4],inactive
same,outcome,[5],inactive
same,outcome,[6],inactive
same,outcome,[7],inactive
same,outcome,[8],inactive
CCOC(=O)C(=O)OCC,outcome,[1],inactive
same,outcome,[2],inactive
same,outcome,[3],inactive
same,outcome,[4],inactive
same,outcome,[6],inactive
same,outcome,[7],inactive
same,outcome,[8],inactive
CCCCCCCCCC(=O)OCC,AC50,[1],92.2 µM (active)
same,outcome,[2],inactive
same,outcome,[3],inactive
same,outcome,[4],inactive
same,AC50,[9],58.8 µM (active)
same,outcome,[6],inactive
same,AC50,[8],63.2 µM (active)
C=C(C)C(=O)OCCC(C)OC(=O)C(=C)C (stereo unspecified),outcome,[1],inactive
same,outcome,[2],inactive
same,outcome,[3],inactive
same,outcome,[4],inactive
same,outcome,[6],inactive
same,outcome,[7],inactive
same,outcome,[8],inactive
CC(C)(C)C1CCC(O)CC1 (stereo unspecified),outcome,[1],inactive
same,outcome,[2],inactive
same,outcome,[3],inactive
same,outcome,[4],inactive
same,outcome,[5],inactive
same,outcome,[6],inactive
same,outcome,[7],inactive
same,outcome,[8],inactive
CCCCCc1cccc(=O)o1,outcome,[1],inactive
same,outcome,[2],inactive
same,outcome,[3],inactive
same,outcome,[4],inactive
same,outcome,[5],inactive
same,outcome,[6],inactive
same,outcome,[7],inactive
same,outcome,[8],inactive
CC(=O)CCc1ccc(O)cc1,outcome,[1],inactive
same,outcome,[2],inactive
same,outcome,[3],inactive
same,outcome,[4],inactive
same,outcome,[5],inactive
same,outcome,[6],inactive
same,outcome,[7],inactive
O=C(C=Cc1ccccc1)OCCCc1ccccc1,outcome,[1],inactive
same,outcome,[2],inactive
same,outcome,[3],inactive
same,outcome,[4],inactive
same,outcome,[5],inactive
same,outcome,[6],inactive
same,outcome,[7],inactive
same,outcome,[8],inactive
O=C(O)c1ccccc1O,outcome,[1],inactive
same,outcome,[2],inactive
same,outcome,[3],inactive
same,outcome,[4],inactive
same,outcome,[6],inactive
same,outcome,[7],inactive
same,outcome,[8],inactive
CC(=O)CCC=C(C)CCC=C(C)C,outcome,[1],inactive
same,outcome,[2],inactive
same,outcome,[3],inactive
same,outcome,[9],inactive
same,outcome,[5],inactive
same,outcome,[6],inactive
same,outcome,[7],inactive
CC(O)COCC(C)O (stereo unspecified),outcome,[1],inactive
same,outcome,[2],inactive
same,outcome,[3],inactive
same,outcome,[9],inactive
same,outcome,[5],inactive
same,outcome,[6],inactive
same,outcome,[7],inactive
O=C(O)c1cc2ccccc2cc1O,outcome,[1],inactive
same,outcome,[2],inactive
same,outcome,[3],inactive
same,AC50,[9],4.5 µM (active)
same,outcome,[5],inactive
same,outcome,[6],inactive
same,outcome,[7],inactive
same,outcome,[8],inactive
C=CCOCC(O)CO (stereo unspecified),outcome,[1],inactive
same,AC50,[2],100 µM (active)
same,outcome,[3],inactive
same,outcome,[9],inactive
same,outcome,[5],inactive
same,outcome,[6],inactive
same,outcome,[7],inactive
CC(=O)OC/C=C(C)/C=C/C=C(C)/C=C/C1=C(C)CCCC1(C)C,outcome,[1],inactive
same,outcome,[2],inactive
same,outcome,[3],inactive
same,outcome,[9],inactive
same,AC50,[5],40.6 µM (active)
same,outcome,[6],inactive
